Measured values: PubChem BioAssay AID1645883 (National Center for Advancing Translational Sciences (NCATS), 2021)
Several values for one entry are separate records, joined by “and”; a condition that tells them apart may be missing. Identical values can stand only once. About 160 (1%) of roughly 16,000 compounds were called active. Inconclusive results (about 8%) are left out. This excerpt belongs to a sample that is enriched for actives. Unmarked numbers belong to inactive results. The call rests on the fitted dose curve; in most records, active means well fitted activation curve with a large enough effect; inconclusive means small, poorly fitted or top-dose-only effect; inactive means no such curve, though single readings can be large or run the other way.

The molecules below were run against Rap guanine nucleotide exchange factor 3 (Homo sapiens) (UniProt O95398) (assay: Validation qHTS for agonist of cAMP-regulated guanine nucleotide exchange factor 3 (EPAC1)). Settings: EPAC1 Rap1b BODIPY-GDP exchange, fluorescence; max response: active compounds read high, percent of cAMP control response.
Excerpt: Assay Provider (PI): Xiaodong Cheng Ph.D.
The University of Texas Medical Branch, […], TX
In multi-cellular eukaryotic organisms, the effects of cAMP are transduced by two ubiquitously-expressed intracellular cAMP receptors, the classic protein kinase A/cAMP-dependent protein kinase (PKA/cAPK) and the more recently discovered exchange protein directly activated by cAMP/cAMP-regulated guanine nucleotide exchange factor (EPAC/cAMP-GEF). Both PKA and EPAC are ubiquitously expressed in all tissues, and an increase in intracellular cAMP levels will lead to the activation of both PKA and EPAC. Therefore, careful dissections of the individual role and relative contribution of EPAC and PKA within the overall cAMP signaling in various model systems are critical for further elucidating the mechanism of cAMP signaling. To date no EPAC-specific antagonists and agonist, as well as isoform-specific agonists have been reported, and developing EPAC-specific pharmacological probes to determine the physiological functions that EPAC play in the overall cAMP-mediated signaling remains a major challenge within the research field. Furthermore, identified regulators of EPAC may lead to new mechanism-based therapeutic strategies specifically targeting the EPAC / cAMP-signaling components as EPAC has been implicated to play important roles in major human pathological conditions such as diabetes, heart disease, and cancer.
This qHTS will be used to screen the Molecular Libraries Small Molecule Repository (MLSMR) as a concentration-titration series using the NCGC unique quantitative screening (qHTS) platform to find activators for EPAC1. In addition, this assay will also be used as a counterscreen for the EPAC2 qHTS. This fluorescent based assay is developed and validated for EPAC1 that measures exchange using EPAC effector Rap1 complex with BODIPY-GDP, a GDP analog with a tethered fluorophores. Activators are identified by monitoring the change in fluorescence signal as the exchanged free BODIPY-GDP has a reduced fluorescence compared to Rap1-bound BODIPY-GDP. Increase in signal (activation) is the desired outcome for the EPAC1 agonist while no activity in this assay is desired for the EPAC2 agonist counterscreen.
[1] de Rooij, J., Zwartkruis, F. J., Verheijen, M. H., Cool, R. H., Nijman, S. M., Wittinghofer, A., and Bos, J.L. (1998) Nature 396, 474-477.
Briefly, three uL of reagents (100 nM EPAC1, 250 nM RAP1B-BODIPY-GDP, 50 uM GDP) were dispensed into a 1536-well Greiner black solid-bottom medium binding assay plate. Controls and test compounds (23 nL) were transferred to the plate via a Kalypsys pin tool equipped with a 1536-pin array. The plates were centrifuged at 1,000 rpm for 15 seconds followed by 5 minute incubation at room temperature. The assay plates were read at 5 minute intervals for 30 minutes in the ViewLux plate reader using 480nm excitation and 540nm emission filters. The results were normalized to the agonist positive control of 6.5 mM cAMP.
Further: nearly all actives have a fitted effect of over 70% in size.
On the % scale 0 is the no-effect control and ±100 the full control effect; potency means the concentration at half of the fitted maximal effect.

Rap guanine nucleotide exchange factor 3 (Homo sapiens), sequence (O95398 whole entry, looked up): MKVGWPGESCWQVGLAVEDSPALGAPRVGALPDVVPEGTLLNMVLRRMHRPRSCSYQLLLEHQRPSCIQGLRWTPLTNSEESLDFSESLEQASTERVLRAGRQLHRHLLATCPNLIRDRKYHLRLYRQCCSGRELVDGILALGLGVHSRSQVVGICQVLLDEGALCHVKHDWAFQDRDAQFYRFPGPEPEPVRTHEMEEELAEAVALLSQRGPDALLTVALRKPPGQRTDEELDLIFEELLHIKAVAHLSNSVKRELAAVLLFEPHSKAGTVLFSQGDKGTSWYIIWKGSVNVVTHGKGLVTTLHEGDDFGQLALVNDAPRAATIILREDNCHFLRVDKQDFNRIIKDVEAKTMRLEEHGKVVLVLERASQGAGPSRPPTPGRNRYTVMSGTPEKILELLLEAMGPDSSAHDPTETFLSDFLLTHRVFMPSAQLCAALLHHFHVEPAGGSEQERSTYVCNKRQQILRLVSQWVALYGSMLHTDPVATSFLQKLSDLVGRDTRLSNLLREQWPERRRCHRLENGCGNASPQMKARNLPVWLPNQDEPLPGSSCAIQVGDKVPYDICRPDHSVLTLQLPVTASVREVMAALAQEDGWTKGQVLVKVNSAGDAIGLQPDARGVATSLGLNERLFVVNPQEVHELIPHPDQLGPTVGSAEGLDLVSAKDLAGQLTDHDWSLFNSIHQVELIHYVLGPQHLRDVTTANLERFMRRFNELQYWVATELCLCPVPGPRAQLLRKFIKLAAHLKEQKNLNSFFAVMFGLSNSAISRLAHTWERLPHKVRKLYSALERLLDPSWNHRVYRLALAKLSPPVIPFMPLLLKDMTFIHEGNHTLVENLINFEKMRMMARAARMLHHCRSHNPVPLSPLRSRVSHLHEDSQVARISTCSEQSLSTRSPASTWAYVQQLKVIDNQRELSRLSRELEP

SMILES	max response	Potency
C[C@H]1C[C@H]2[C@@H]3CCC4=CC(=O)C=C[C@]4(C)[C@@H]3C(=O)C[C@]2(C)[C@@]1(O)C(=O)CO	0.445%	–
O=C(c1cnccn1)N1CCC2(CCN(Cc3cc(C(F)(F)F)cc(C(F)(F)F)c3)CC2)CC1	-66.3%	–
C=C1C(=CC=C2CCC[C@]3(C)[C@@H]([C@H](C)C=C[C@H](C)C(C)C)CC[C@@H]23)C[C@@H](O)C[C@@H]1O	-167%	–
O=C(c1csnn1)N1CCC2(CC1)CN(c1ncccn1)C2	26.8%	–
O=C(Nc1cccc(F)c1)N1CC2(CCN(C(=O)c3cnccn3)CC2)C1	7.33%	–
c1ccc2nc(C3=NCCN3)cnc2c1	0.273%	–
N[C@H](C(=O)O)c1ccc(C(=O)O)c(O)c1	-1.36% and -12.7%	–
COC(=O)[C@@H]1C[C@H](NC(=O)c2ccccc2C(F)(F)F)CN1Cc1cccc(O)c1	-10.1%	–
Cc1nc2cc(NC(=O)[C@@H]3C[C@@H](Sc4ccccn4)CN3Cc3ccccc3C)ccc2s1	16.2%	–
COC(=O)c1ccccc1C(=O)NCc1nc(N2CCCC2)c2cccc(C)c2n1	-26.9%	–
CCc1nc2cc(C(=O)NCC3CCS(=O)(=O)C3)cc(NC(=O)c3ccccc3OC)c2n1C (configuration not stated)	-13.5%	–
CC(O)(COc1ccccc1)c1ccc2c(c1)CN(Cc1cn[nH]c1-c1ccc(F)cc1)CCO2 (configuration not stated)	6.27%	–
COc1ccc(C(=O)N2CCC3(CC2)CCN(c2ccccn2)CC3)cc1	-52.8%	–
NNc1nnc(Cc2ccncc2)c2ccccc12	17.7%	–
CCOC(=O)N1CCC(N2CCOc3ccc(CN4CCC(O)(c5cccnc5)CC4)cc3C2)CC1	-5.78%	–
COc1cc(=O)n2c(c1C(=O)N(C)Cc1nccs1)CCN(Cc1ccc(Cl)cc1)CC2	-7.19%	–
O=C(CN1Cc2ccccc2OC(c2ccccc2)C1)N1CCCCC1c1cccnc1 (configuration not stated)	3.86%	–
Nc1ncnc2c1c(I)cn2[C@@H]1C[C@H](N)[C@@H](O)[C@H]1O	-1.21%	–
O=C1NS(=O)(=O)c2ccccc21	-6.7% and 22.2%	–
COc1cc2c(cc1OC)[C@@H](Cc1cc(OC)c(OC)c(OC)c1)[N+](C)(CCCOC(=O)CC/C=C/CCC(=O)OCCC[N+]1(C)CCc3cc(OC)c(OC)cc3[C@H]1Cc1cc(OC)c(OC)c(OC)c1)CC2 (some centres not stated)	-11.5% and 6.58%	–
Cc1nc2cnc(Oc3cccc(Cl)c3)nc2n(C2CC2)c1=O	-12.8%	–

SMILES	max response	Potency
O=S1(=O)CCOC[C@H](Cc2ccccc2)N1Cc1ccccc1Br	21.5%	–
COc1ccc(CNc2ncncc2-c2ccccc2OC)c(OC)c1	-21.3%	–
CCCCCCCC/C=C\CCCCCCCC(=O)OC[C@H](CO)OC(C)=O	-42.9%	–
O=C(OCCN1CCOCC1)C1(c2ccccc2)CCCCC1	0.319% and -0.482% and -4.96%	–
CC1(C)S[C@@H]2[C@H](N=CN3CCCCCC3)C(=O)N2[C@H]1C(=O)O	-11.7%	–
C=C1CC[C@H](O)CC1=C/C=C1\CCC[C@]2(C)[C@@H]([C@H](C)/C=C/[C@H](C)C(C)C)CC[C@@H]12	-127%	–
O=C(c1cc(C(F)(F)F)cc(C(F)(F)F)c1)N1CCC2(CCCN(Cc3ccncc3)C2)CC1	-115%	–
CC(C)NC(=O)N1CCCC2(CCN(C(=O)c3cccn3C)CC2)C1	-48.1%	–
COCCn1c(=O)c(-c2cccs2)nc2cnc(N3CCN(C)CC3)nc21	9.88%	–
O=c1cc(-c2ccc(O)c(O)c2)oc2cccc(O)c12	8.34%	–
O=C(Nc1ccccc1)N[C@H]1C[C@H](C(=O)O)Nc2cc(Cl)cc(Cl)c21	1.49%	–
CN(Cc1ccco1)c1ncncc1-c1ccoc1	15.3%	–
Cc1csc(-c2nc3ccccc3n2C)n1	8.44%	–
Cn1cc(-c2nc3cncnc3n(-c3ccccc3)c2=O)c2ccccc21	-219%	–
CCCCC[C@H]1CN(C2CCCCC2)C(=O)[C@@H]1CC(=O)NCc1ccc(OC)cc1	-76.4%	–
COc1ccc(C2CC(=O)c3c(O)cc(OC4OC(COC5OC(C)C(O)C(O)C5O)C(O)C(O)C4O)cc3O2)cc1O (configuration not stated)	-7.79%	–
COc1ccc(CNc2ncnc3ccc(-c4cccnc4)cc23)c(OC)c1	-62.5%	–
O=c1cnc2cnc(Nc3ccccc3)nc2n1Cc1ccc(F)cc1	-19.3%	–
CC(=O)Nc1cc(C(=O)N2CCc3c(Cl)cccc3C2)cc2ncn(CCc3ccccn3)c12	1.17%	–
Cc1cn(C2OC[C@@H](O)[C@@H]2CO)c(=O)[nH]c1=O (some centres not stated)	-10%	–
COc1cc(=O)n2c(c1C(=O)N(C)Cc1nonc1C)CCN(C(=O)c1ccc(C)cc1C)CC2	-17.4%	–

SMILES	max response	Potency
O=C(C[n+]1cc(Br)cc2ccccc21)c1ccc(F)cc1	6.56%	–
CC1CC2C3CCC4=CC(=O)C=C[C@]4(C)[C@@]3(F)[C@@H](O)C[C@]2(C)[C@@]1(O)C(=O)CO (some centres not stated)	3.48%	–
C=C1C(=C/C=C2\CCC[C@]3(C)[C@@H]([C@H](C)CCCC(C)(C)O)CC[C@@H]23)C[C@@H](O)C[C@@H]1O	-16.6%	–
O=c1c(CCc2ccccc2)nc2cncnc2n1C1CC1	26%	–
CC(C)C1=CC2=CC[C@@H]3[C@](C)(CO)CCC[C@]3(C)C2CC1 (some centres not stated)	-8.55%	–
N#Cc1ccc[n+](CC(=O)c2ccc(F)cc2)c1	3.1%	–
CCC1CN(CCNC(=O)c2ccsc2)Cc2cc(OC)ccc2O1 (configuration not stated)	4.39%	–
CCCc1nc2c(C)cc(-c3nc4ccccc4n3C)cc2n1Cc1ccc(-c2ccccc2C(=O)O)cc1	-43.1%	–
COc1ccccc1CNc1ncncc1-c1cccnc1	-29.8%	–
O=c1c(-c2cccs2)nc2cnc(Oc3ccccc3)nc2n1-c1ccccc1	26.8%	–
COC(C)C(C(=O)OCC1=CCN2CC[C@H](O)[C@@H]12)C(C)C (some centres not stated)	5.22%	–
CN1CC(O)c2cc(N=NC(N)=O)c(O)cc21 (configuration not stated)	-6.9%	–
CN(C)c1ccc(/C=C/c2c3ccccc3nc3ccccc23)cc1	23.9%	–
COc1ccc(CN2CCOc3c(cc(-c4ncc(C(F)(F)F)cc4Cl)cc3OCC3CCCO3)C2)c(O)c1 (configuration not stated)	-26%	–
Oc1ccc2c(c1)OCC1c3cc4c(cc3OC21)OCO4 (configuration not stated)	5.11%	–
CC(C(=O)O)c1ccc(C2CCCCC2)c2ccccc12 (configuration not stated)	5.84%	–
CN(Cc1ccco1)c1cc(-c2ccccc2C(F)(F)F)ncn1	17%	–
Cc1cc2nc3c(=O)[nH]c(=O)nc-3n(C[C@H](O)[C@H](O)[C@H](O)CO)c2cc1C	–	100 µM (active)
Oc1ccc(Cl)c2c1CCC2	-17.9%	–
CCCN(C/C=C\I)[C@@H]1CCc2cccc(O)c2C1	-15.6%	–
CC1CC[C@@]23CCC4(C)[C@@]5(C)CCC6C(C)(C)C(O)CC[C@@]6(C)C5C=C[C@@]4(OC2=O)C3C1C (some centres not stated)	-57.5%	–

SMILES	max response	Potency
CC(=O)Nc1ccc(SC[C@H](Cc2ccccc2)N2CC[C@@H](C)CCC2=O)cc1	-7.47%	–
CN1CCC2(CC1)CCN(S(=O)(=O)c1ccccc1)CC2	2.56%	–
CC(=O)OC[C@H]1O[C@@H](O[C@H]2[C@H](O)[C@@H](OC(=O)c3ccccc3C(=O)O)[C@H](O)O[C@@H]2COC(C)=O)[C@H](O)[C@@H](OC(=O)c2ccccc2C(=O)O)[C@@H]1O	-29.6%	–
CCN1CCN(C(=O)N[C@@H](C(=O)N[C@@H]2C(=O)N3[C@@H]2SC(C)(C)[C@H]3C(=O)O)c2ccccc2)C(=O)C1=O	15.9%	–
CS(=O)(=O)N1CCC[C@@]2(CCN(c3ccncc3)C2)C1	-34%	–
CCCCCCCCCCCC(=O)O[C@H](CC(=O)O)C[N+](C)(C)C	-21.3%	–
COc1ccccc1-c1nc(NCc2cccs2)c2ccccc2n1	-19.8%	–
CCN(Cc1ccncc1)C(=O)[C@@H](CO)c1ccccc1	7.04%	–
COc1ccccc1C(=O)N[C@@H]1c2ccccc2C2(CCN(Cc3nc(C(C)C)cs3)CC2)[C@H]1O	12.9%	–
O=C(c1cc2ccccc2o1)N1CCN(Cc2ccccc2)CC1	-2.2%	–
CN(Cc1cccc2ncccc12)C(=O)c1cnn(-c2nccc(-c3ccccc3F)n2)c1C1CC1	-28.3%	–
Cc1cc(C(=O)NCC2Cc3cccc(-c4cncnc4)c3O2)c(C)o1 (configuration not stated)	3.15%	–
N#CCCn1c(=O)c(-c2cc(F)cc(F)c2)nc2cnc(Oc3ccccc3)nc21	3.54%	–
O=C(c1ccco1)N1CCC[C@@]2(CCN(Cc3nccs3)C2)C1	-63.4%	–
COc1cccc(-c2nc(Nc3ccncc3)c3ccccc3n2)c1	–	100 µM (active)
COc1cc(C)c(CN2CCc3nnc(C(C)NC(=O)c4cccnc4)n3CC2)cc1C (configuration not stated)	12.1%	–
Cc1cnc(CNc2ncncc2-c2ccccc2Cl)cn1	13%	–
O=c1c(O)c(-c2ccc(O)cc2)oc2ccccc12	-32.1%	–
CCNCCCNCCCNCCCNCC	-1.46%	–
